We go through 13 compounds from PubChem BioAssay (NCI).

For the assay, the system named is MDA-MB-468 breast. The assay is described as follows: NCI-60 one-dose screen, 48 h (100 = growth as untreated, 0 = no growth, -100 = all killed). To be noted: 10 µM unless noted.

Molecules are shown by their SMILES. This is part of a sample that, as a whole, favours compounds with a hit. Of some 83,000 tested, about 20% had one in any assay.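 Treatment: one concentration, 48 hours, 96-well format. Scoring: percent growth, with anything below 10 considered active.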 A number with no mark means an inactive call. Activity calls are given as the source filed them.

Turning to `FC(F)(F)c1cccc([Si](F)(c2cccc(C(F)(F)F)c2)c2cccc(C(F)(F)F)c2)c1`, the growth is 54.4%.
The figure for `O=[N+]([O-])c1c(O)c(CNCCCO)cc(CNCCCO)c1O` is 108%; for `O=C(NCCCNc1cc(-c2cn(-c3ccccc3)nc2-c2cccc(O)c2)ccn1)Nc1cc(C(F)(F)F)cc(C(F)(F)F)c1` it is 70.4%; for `O=C(CSc1nc2ccccc2c(=O)n1-c1ccccc1)Nc1cccc(C(=O)/C=C/c2ccccc2)c1` it is 91.3%.
Under `Nc1ccc(Nc2ncnc3sc4c(c23)CCN(Cc2ccccc2)C4)cc1` stands 90.4%; under `CCC(C)(C)C1CCC(O)CC1` (stereo not drawn), 104%; under `Cc1cc(-c2nc3ccccc3s2)ccc1NC(=O)COc1ccc(Cl)cc1`, -39% (active).
The figure for `C=CCn1c(SCC(=O)Nc2ccc(C(=O)/C=C/c3cc(OC)c(OC)c(OC)c3)cc2)nnc1-c1ccc(Cl)cc1` is 2.35% (active); for `CC(=O)OCCCCN1C=C/C(=C\C(=O)n2ccc3ccccc32)c2ccccc21` it is 98.4%; for `COC(=O)C(=C\c1ccc2c(c1)OCO2)/C(=C/c1ccc2c(c1)OCO2)C(=O)OC` it is 111%.
Turning to `O=S(=O)(c1cccc(NC2=Nc3cccc4cccc2c34)c1)N1CCCC1`, the growth is 36.4%.
The figure for `CCOc1ccc(Br)cc1/C=N\N=C\c1cc(Br)ccc1OCC` is 128%; for `CC(=O)[C@@H]1CC[C@]2(COS(=O)(=O)c3ccc(C)cc3)CC[C@]3(C)[C@H](CC[C@@H]4[C@@]5(C)CCCNC(C)(C)[C@@H]5CC[C@]43C)[C@@H]12` it is 20.2%.
